# Records with an inconclusive call do not appear. A number with no mark means an inactive call. Calls follow the shape of the dose curve; as a rule, active = well fitted cell-killing curve with a large enough effect; inconclusive = small, poorly fitted or top-dose-only effect, or effect the other way; inactive = flat fitted curve, though single readings scatter.
# Experiment: qHTS for Inhibitors of ATXN expression: Validation of Cytotoxic Assay (AID 588349)
# Conditions: cytotoxicity counter-screen for ATXN expression inhibitors, cell viability; series mostly up to 57.1 µM; activity change, negative = cytotoxicity: at the top concentration
# Excerpt: Spinocerebellar ataxia type 2 (SCA2) is a multisystem neurodegenerative disease caused by a dominantly-acting mutation leading to expansion of a polyQ domain in the ataxin-2 protein (ATXN2). SCA2 patients develop progressive ataxia and later lose function in other neuronal systems. Prominent parkinsonian signs develop in some patients. Similar to many neurodegenerative disorders, no symptomatic or disease-modifying treatments are known.
# The primary objective of project is to identify compounds inhibiting ATXN2 expression and to test them for efficacy in SCA2 mouse models. To this end, in a collaboration between Dr. Daniel Scoles and scientists at NCGC, a cell-based assay adapted to high-throughput screening has been developed to screen the NIH Molecular Libraries Small Molecule Repository (MLSMR). Confirmed qHTS active compounds will be tested for toxicity against the human neuron-like SH-SY5Y cell line. This line is the parental cell type used to generate the transgenic line used in the primary assay, and so should provide an isogenic control to test the inherent toxicity of qHTS actives.
# NIH Chemical Genomics Center [NCGC]
# NIH Molecular Libraries Probe Centers Network [MLPCN]
# Assay Submitter (PI): Stefan Pulst and Daniel Scoles, University of Utah
# […] cultured cells will be dosed with titrated compounds and incubated for 72 hr at 37 degrees C. Toxicity will be assessed using the CellTiter Glo kit (Promega), which uses intracellular ATP concentration as a viability marker.
# % is scaled to controls: 0 for no effect and ±100 for the full control effect.
row,Structure (SMILES),"activity change, negative = cytotoxicity [%]"
1,COc1cc2c(CCNC(C)=O)c[nH]c2cc1O,-24.9
2,COc1ccccc1N1CCN(CCCCNC(=O)c2ccc3ccccc3c2)CC1,-13.6
3,O=C(O)C1=CCCN(CCON=C(c2ccccc2)c2ccccc2)C1,9.1
4,O=[N+]([O-])c1cccc2c(Br)[nH]nc12,-13
5,O=C(O)CCC/C=C\C[C@@H]1[C@@H](/C=C/[C@H](O)C2Cc3ccccc3C2)[C@@H](F)C[C@@H]1O,-3.88
6,NC(N)=NC(N)=Nc1ccccc1,-6.7
7,O=C1C2C=CC=CC2=NC(=S)N1CCN1CCC(=C(c2ccc(F)cc2)c2ccc(F)cc2)CC1 (stereo not given),-9.29
8,CCCN(CCc1ccccc1)C1CCc2c(O)cccc2C1 (stereo not given),-28.6
9,O=C(O)C1=CCNCC1,-7.47
10,O=C(O)/C(=C/c1c(C(=O)O)[nH]c2cc(Cl)cc(Cl)c12)c1ccccc1,-12.6
11,N[C@@H](Cc1ccc(O)c(I)c1)C(=O)O,-8.02
12,CC1CCN=C(N)S1 (stereo not given),-8.66
13,N=C(N)SCCc1cnc[nH]1,-8.42
14,Cc1nc2n(c(=O)c1CCN1CCC(c3noc4cc(F)ccc34)CC1)CCCC2O (stereo not given),-17
15,NC1(C(=O)O)CC1,-3.36
16,CCN(CC)CCOC(=O)c1cc(Cl)c(N)cc1OC,-17.9
17,Cc1cc2c(cc1Cl)N(C(=O)Nc1ccnc3ccccc13)CC2,-16.1
18,CCSC(=N)N,-17.2
19,Nc1ccc(N2C(=O)c3ccccc3C2=O)c(Cl)c1,-5.31
20,CN(C)CCC(c1ccc(Br)cc1)c1ccccn1 (stereo not given),-15.4

row,Structure (SMILES),"activity change, negative = cytotoxicity [%]"
1,N[C@H]1CONC1=O,-9.82
2,O=C(O)C1CN(CCCP(=O)(O)O)CCN1 (stereo not given),5.79
3,N[C@@H](CCC(=O)N[C@H](CSN=O)C(=O)NCC(=O)O)C(=O)O,-8.87
4,CCCCCC[C@@H]([C@@H](C)O)n1cnc2c(N)ncnc21,14.2
5,O=C(O)c1cc(=O)cc(C(=O)O)[nH]1,3.08
6,Nc1ncnc2c1nc(Sc1ccc(Cl)cc1)n2[C@H]1OC2COP(=O)(O)O[C@@H]2C1O (stereo not given in full),-15.5
7,CCN1C(=O)C=CC1=O,-16.1
8,CC(=O)C(C)=O,-8.46
9,Nc1nc2c(cnn2CCc2ccccc2)c2nc(-c3ccco3)nn12,2.67
10,NC(N)=N[C@@H](CCC(=O)O)C(=O)O,1.07
11,C#CCn1c(=O)c2c(ncn2C)n(C)c1=O,-2.7
12,CN(C)S(=O)(=O)c1ccc2c(c1)/C(=C/c1cc3c([nH]1)CCCC3)C(=O)N2,-12
13,CC(=O)/C(C)=N/O,13
14,CCCCCCCCCCC(C)(C)C(=O)Nc1c(OC)cc(OC)cc1OC,-11.9
15,Nc1ccc(CCNc2ncnc3c2ncn3C2OC(CO)C(O)C2O)cc1 (stereo not given),-6.14
16,N[C@@H](Cc1ccc(F)cc1)C(=O)O,-6.01
17,C[C@@]1(C2CCCC2)Cc2cc(OCC(=O)O)c(Cl)c(Cl)c2C1=O,-14.8
18,O=c1cc(O)cc(/C=C/c2ccc(O)c(O)c2)o1,-23.1
19,[Li+],-5.84
20,COc1ccc(CCN(C)CCc2ccc(OC)c(OC)c2)cc1OC,-11.9
